Several values for one entry are separate records, joined by “and”; a condition that tells them apart may be missing. Equal values may be shown once. Inconclusive results are not listed. Unmarked numbers belong to inactive results. Activity calls are given as the source filed them. The call rests on the fitted dose curve; in most records, active means well fitted curve in the direction sought with a large enough effect; inconclusive means small, poorly fitted or top-dose-only effect, or another doubt; inactive means no such curve, though single readings can be large; an effect the other way counts as inactive or inconclusive.
Key:
[1] = Viability qHTS for spleen associated tyrosine kinase inhibitor (SYKi) drug resistant MV4-11 cells (AID 1963824); details: SYKi-resistant MV4-11 viability, CellTiter-Glo, 72 h; series mostly up to 45 µM; further: nearly all actives have a fitted effect of over 35% in size
Summary of the method: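 SYK-inhibitor-resistant MV4-11 AML cells were seeded at 500 per well onto compound and cultured 72 hours (37 °C, 5% CO2). CellTiter-Glo was then added, and after 10 min at room temperature, luminescence gave viability.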

[2] = Cellular viability qHTS for adrenocortical cancer (ACC) cell line SW-13 (AID 1963989); details: SW-13 ACC cells viability, CellTiter-Glo, 48 h; activity (max response): hits give low values; further: nearly all actives have a fitted effect of over 65% in size;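 on activity (max response): cells grown in serum-free medium with ITS supplement; on the % scale 0 is the no-effect control and ±100 the full control effect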
Summary of the method: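 SW-13 cells in ITS-supplemented serum-free DMEM were plated overnight, then exposed for 48 h at 37C to compound titrations (up to 46 uM final). Viability was read by CellTiter-Glo luminescence; four-parameter logistic fits gave IC50 and efficacy.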

[3] = Cellular viability qHTS for adrenocortical cancer (ACC) cell line NCI-H295R (AID 1963990); details: CellTiter-Glo ATP luminescence, 48 h; series mostly up to 46.1 µM; further: nearly all actives have a fitted effect of over 60% in size
Summary of the method: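 Luminescent ATP read-out (CellTiter-Glo, 20 min RT) after 48 h drug exposure of NCI-H295R cells; a titration up to 46 uM final. Data normalized to doxorubicin (100% inhibition) and DMSO (0%); 4-parameter fit gives IC50, max response.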
Potency means the concentration at half of the fitted maximal effect.

SMILES	Potency [1]	Potency [2]	Potency [3]	activity (max response) [2]
COc1cccc(-c2cc(F)ccc2C2Cc3nc(N)nc(C)c3C(=O)N2)n1 (stereo not drawn)	0.0186 µM (active)	0.112 µM (active)	0.0501 µM (active)	–
COc1ccnc2[nH]cc(C(=O)C(=O)N3CCN(C(=O)c4ccccc4)C[C@H]3C)c12	inactive	–	inactive	1.31%
COc1ccc(C(=O)c2ccccc2O)c(O)c1	9.44 µM (active)	–	inactive	11.3%
CCOCc1nc2c(N)nc3ccccc3c2n1CC(C)(C)O	18.6 µM (active)	–	inactive	-23.1%
CC(C)(C)C(=O)C(Oc1ccc(Cl)cc1)n1ccnc1 (stereo not drawn)	20.6 µM (active)	–	inactive	-11.3%
CC1(C)O[C@@H]2C[C@H]3[C@@H]4CCC5=CC(=O)CC[C@]5(C)[C@@]4(F)[C@@H](O)C[C@]3(C)[C@]2(C(=O)CCl)O1	18.8 µM (active)	–	inactive	9.64%
CC(CSC(=O)c1ccccc1)C(=O)N1C[C@@H](Sc2ccccc2)C[C@H]1C(=O)O (stereo partly drawn)	inactive	–	inactive	-2.01%
C[C@]12CCC(=O)C=C1C=C[C@@H]1[C@@H]2CC[C@@]2(C)[C@H]1CC[C@@]21CCC(=O)O1	inactive	–	inactive	8.87%
C=CC(=O)Nc1cccc(Oc2nc(Nc3ccc(N4CCN(C)CC4)c(F)c3)nc3[nH]ccc23)c1	0.525 µM (active)	2.82 µM (active)	8.91 µM (active)	–
Cc1cc(Oc2ccc3nc(COc4ccc(CC5SC(=O)NC5=O)cc4)n(C)c3c2)cc(C)c1N (stereo not drawn)	16.6 µM (active)	–	inactive	-6.08%
CC(=O)Nc1ccc(O)cc1	inactive	–	inactive	-6.94% and -15.1%

Source: PubChem BioAssay (NCATS)
